High-throughput results (PubChem BioAssay)
esBAF inh: Bmi1 luciferase reporter increase in mESCs, primary screen, esBAF inhibitor project, mouse ES cells, Bmi1 luciferase knock-in, single point; 24 h; 100% = twice the neutral-well signal; reporter increase, % at 12.5 µM; actives 2% (n = 350,000); in the data active = activation above about 40%; inconclusive = no clear call, values can overlap the other calls;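 note: a rise in the Bmi1 reporter signal indicates esBAF inhibition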
Wnt bcat act: Wnt/beta-catenin pathway activators, primary screen, cell-based, plate reader, single point. Wnt/beta-catenin reporter cell assay, activator. activation, % at 9.35 µM. actives 1.2% (n = 300,000). AID 743398, 2014; in the data active = activation above about 30%, passing the limit was not always enough; inconclusive = no clear call, values can overlap the other calls
PHOSPHO1 inh: PubChem AID 1565; actives 1.1% (n = 290,000); recombinant PHOSPHO1, absorbance phosphatase assay; inhibition, % at 13.3 µM; in the data active = inhibition above about 60%
APOBEC3A inh: APOBEC3A ssDNA deaminase inhibitors, primary screen, selectivity assay for APOBEC3G inhibitor project, biochemical, FAM/TAMRA oligo cleavage fluorescence. actives 0.41% (n = 330,000). recombinant A3A, FAM/TAMRA ssDNA deamination fluorescence. inhibition, % at 20 µM. DNA dC->dU-editing enzyme APOBEC-3A (Homo sapiens), P31941;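 active = at least 40% inhibition at 20 µM here, with at most 30% in a related deaminase screen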
Target sequence (P31941 whole entry, looked up): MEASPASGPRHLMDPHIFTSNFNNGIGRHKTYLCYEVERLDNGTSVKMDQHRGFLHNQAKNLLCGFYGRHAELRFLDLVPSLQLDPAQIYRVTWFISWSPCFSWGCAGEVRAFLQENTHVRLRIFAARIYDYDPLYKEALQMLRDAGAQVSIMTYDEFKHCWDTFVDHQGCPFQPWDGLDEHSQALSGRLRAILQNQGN
MITF act: activators of MITF-driven TRPM1 promoter reporter, primary screen, cell-based, SK-MEL-5, luciferase, single point; SK-MEL-5 TRPM1-promoter luciferase, 24 h; % of positive control, neutral wells = 0; actives 0.75% (n = 300,000); activation, % at 12.5 µM;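 active = mean activation of at least 80% with every replicate also reaching 80%; inconclusive = mean reaches 80% but some replicate falls short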
APOBEC3G inh: APOBEC3G DNA deaminase inhibitors, primary screen, biochemical, fluorescence, single-stranded DNA substrate, uHTS; DNA dC->dU-editing enzyme APOBEC-3G (Homo sapiens), Q9HC16; recombinant A3G, ssDNA deamination FAM/TAMRA fluorescence; inhibition, % at 20 µM; actives 0.28% (n = 330,000);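 active = inhibition of at least 40% at 20 µM, with no more than 30% in the related APOBEC3A deaminase screen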
Target sequence (Q9HC16 whole entry, looked up): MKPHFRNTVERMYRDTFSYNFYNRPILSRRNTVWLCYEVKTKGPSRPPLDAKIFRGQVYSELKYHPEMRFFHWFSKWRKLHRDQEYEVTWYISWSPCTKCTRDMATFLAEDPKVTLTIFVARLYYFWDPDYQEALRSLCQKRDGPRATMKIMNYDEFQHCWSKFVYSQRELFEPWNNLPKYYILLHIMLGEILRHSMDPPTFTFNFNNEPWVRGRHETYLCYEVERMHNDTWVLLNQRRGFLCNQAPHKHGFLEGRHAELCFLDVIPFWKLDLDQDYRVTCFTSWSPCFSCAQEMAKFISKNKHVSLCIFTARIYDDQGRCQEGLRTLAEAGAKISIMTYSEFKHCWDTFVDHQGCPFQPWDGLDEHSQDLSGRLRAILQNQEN
APOBEC3A confirm: APOBEC3A deaminase inhibitors, retest, confirmation, selectivity assay for APOBEC3G inhibitor project, biochemical, single concentration, fluorescence readout; shares compounds with APOBEC3A inh; recombinant A3A, ssDNA deaminase UDG fluorescence assay; inhibition, % at 20 µM; actives 63% (n = 1,400); AID 493151, 2011;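 active = inhibition reaching a set limit, 80% of the first screen's cutoff, at 20 µM in any replicate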
UDG ctr A3A: E. coli UDG inhibitors, confirmation, counter-screen for APOBEC3A inhibitor project, biochemical, single concentration, fluorescence, FAM/TAMRA oligo; shares compounds with APOBEC3A inh; AID 504714, 2011; 1,000 tested, under 10 active; UDG counterscreen, FAM/TAMRA uracil oligo fluorescence; inhibition, % at 20 µM; call rule not given here
Numbers stand for hits; - = inactive; ? = inconclusive; . = no result given. Sampled rows, rich in hits. Any-hit rate of the full collection: about 3.6%.

SMILES | esBAF inh | Wnt bcat act | PHOSPHO1 inh | APOBEC3A inh | MITF act | APOBEC3G inh | APOBEC3A confirm | UDG ctr A3A
N/C(=N/S(=O)(=O)c1ccccc1)c1cccc([N+](=O)[O-])c1 | - | - | - | 45 | - | - | - | -
CN(C)c1ccc(O)c2c1CC1CC3C(N(C)C)C(=O)C(C(N)=O)=C(O)[C@@]3(O)C(=O)C1=C2O (stereo partly drawn) | - | - | . | 40 | - | - | - | -
CN(C)c1ccc(O)c2c1CC1CC3[C@@H](N(C)C)C(=O)C(C(N)=O)C(=O)[C@]3(O)C(=O)C1C2=O (stereo partly drawn) | - | - | . | 54 | - | - | 30 | -
Cc1noc(C)c1NC(=O)N(C)C[C@@H]1Oc2ccc(NC(=O)Cn3cnnn3)cc2CC(=O)N([C@H](C)CO)C[C@@H]1C | - | . | . | . | . | . | . | .
COc1cc(OC)cc(C(=O)Nc2nnc(NC(=S)Nc3ccccc3)s2)c1 | . | . | - | - | - | - | . | .
O=C(C[C@H]1CC[C@H]2NC[C@@H](O)COC[C@@H]2O1)Nc1ccccc1 | - | . | . | . | . | . | . | .
COC(=O)c1ccc(CSc2nnc(NCc3ccccc3)s2)o1 | - | . | - | - | - | - | . | .
CCCc1nc2ccccc2c(C(=O)N(CC)CC(=O)NCc2cccs2)c1CC | - | - | . | 50 | - | - | - | .
C[C@@H]1CN([C@@H](C)CO)C(=O)Cc2cc(NS(=O)(=O)c3ccccc3)ccc2O[C@@H]1CN(C)C | - | . | . | . | . | . | . | .
COc1ccc(N=Nc2[nH]c3ccc(C)cc3c2O)cc1 | . | . | - | 75 | - | - | 52 | -
O=C(C1COc2ccccc2O1)N1CCCCC1 (stereo not drawn) | - | - | . | - | - | - | . | .
O=C(CNC(=O)c1cccc(F)c1)OCC(=O)N1CCCCC1 | . | - | - | 41 | - | - | - | .
C[C@H]1CCCCO[C@H](CN(C)C(=O)Cc2ccccc2)[C@@H](C)CN([C@@H](C)CO)C(=O)c2cc(NC(=O)Cc3ccccc3)ccc2O1 | - | . | . | . | . | . | . | .
C=CCNC(=O)Cn1nc(-c2ccccc2)ccc1=O | - | - | - | 61 | - | - | - | .
CCCC(=O)n1nc(-c2ccc(Cl)cc2)nc1SC | - | . | - | - | - | - | . | .
c1ccc2[nH]c(CCCc3nc4ccccc4[nH]3)nc2c1 | - | - | - | - | . | - | . | .
N#C/C(=C\c1ccc(-c2ccc(C(=O)O)cc2)o1)C(=O)Nc1ccc(F)cc1 | - | - | - | . | - | . | . | .
O=C(/C=C/c1ccco1)c1ccc(O)cc1 | . | . | - | - | . | - | . | .
CN1CC[n+]2c(CN3C(=O)c4ccccc4C3=O)csc21 | - | . | - | 51 | - | - | 79 | -
COc1cccc(C#Cc2cnc3c(c2)C(=O)N([C@@H](C)CO)C[C@H](C)[C@H](CN(C)C(=O)C2CCOCC2)O3)c1 | - | . | . | . | . | . | . | .
CCCC(=O)Nc1ccc2c(c1)C(=O)N(C)C[C@@H](OC)[C@@H](C)CN(C(=O)c1ccncc1)[C@H](C)CO2 | - | . | . | . | . | . | . | .
COc1ccc(NC(=O)c2ccc(NC(=O)c3ccncc3)cc2)cc1 | - | - | - | - | - | - | . | .
CO[C@H]1CC[C@@H]2CCOc3ccc(C#N)cc3C(=O)N(C)C[C@@H](c3ccccc3)CC(=O)N(C)C[C@H]1O2 | - | . | . | . | . | . | . | .
C[C@@H]1CN([C@H](C)CO)C(=O)c2cc(NS(=O)(=O)c3cccs3)ccc2O[C@H]1CN(C)C | - | . | . | . | . | . | . | .
CC(C)CC#Cc1cnc2c(c1)C(=O)N([C@@H](C)CO)C[C@H](C)[C@H](CN(C)C(=O)c1cnccn1)O2 | - | . | . | . | . | . | . | .
SMILES | esBAF inh | Wnt bcat act | PHOSPHO1 inh | APOBEC3A inh | MITF act | APOBEC3G inh | APOBEC3A confirm | UDG ctr A3A
C[C@@H]1CN([C@H](C)CO)C(=O)c2cccc(NS(=O)(=O)c3cccs3)c2O[C@H]1CN(C)S(=O)(=O)c1ccc(Cl)cc1 | - | . | . | . | . | . | . | .
N/C(=N\OC(=O)/C=C/c1ccccc1)c1ccccn1 | - | - | - | - | - | - | . | .
C[C@H](CO)N1C[C@H](C)[C@@H](CN(C)C(=O)CN(C)C)Oc2ncc(-c3ccc(C(=O)N(C)C)cc3)cc2C1=O | - | . | . | . | . | . | . | .
N#CCC(=O)N/N=C/c1cn(Cc2ccccc2C#N)c2ccccc12 | - | - | - | 56 | . | - | 72 | -
CC(C)Oc1ccc(OCCSc2nc3ccccc3n2CC(=O)O)cc1 | - | - | - | 70 | . | - | - | .
O=C(NC(=S)Nc1cccc2[nH]ncc12)c1ccccc1 | - | - | - | - | - | - | . | .
COc1ccccc1NC(=O)c1ccc(-c2ccc(Br)cc2)o1 | . | . | - | - | - | - | . | .
Cc1ccc2c(c1)S/C(=C\c1cccc[n+]1C)N2CCO | - | - | . | 58 | - | - | 89 | -
COCCN1Cc2cccc(C(=O)NCc3ccccc3OC)c2C1=O | - | . | - | 96 | - | - | - | -
CC(C)C#Cc1ccc([C@H]2[C@H]3CN(C(=O)c4ccc(F)cc4)CCCCN3[C@H]2CO)cc1 | - | . | . | . | . | . | . | .
Cc1c2ccccc2cc(Cc2ccccc2)[n+]1C | - | - | - | 43 | . | - | 60 | -
CCOC(=O)N1CCC(NC(=O)C2CCCN(C(=O)N3CCOc4ccccc43)C2)CC1 (stereo not drawn) | - | . | - | 54 | - | - | - | -
CC(=O)c1cccc(OCc2cc(C(=O)N(C)CCc3cnn(C)c3)no2)c1 | . | - | - | - | - | - | . | .
CCOc1ccc2nc3c(cc2c1)CN(CCOC)C(=NC)S3 | . | - | - | - | - | - | . | .
Cc1cc(/C=C2\Sc3ccccc3N2C)cc(C)[n+]1CC1CCCO1 (stereo not drawn) | . | - | - | - | - | - | . | .
